Laboratory results reported in PubChem BioAssay AID1159580 (chemical genetic matrix, 2015).
Several values for one entry are separate records, joined by “and”; a condition that tells them apart may be missing. Equal entries are not always repeated. The whole screen tested about 5,500 compounds, of which about 2,000 (36%) were called active. Another 18% or so got no clear call; they are omitted. Cut-off read from the data, not from the text of the source: active = normalized growth mostly below about 0.91 (no sharp cut-off); inconclusive = no clear call, values can overlap the other calls; inactive = mostly above about 0.92. This is one part of the list.

Assay: chemical genetic growth profiling, strain panel (AID 1159580);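 note: tested at 20 µM; growth read once vehicle control cultures reached saturation at 30 °C; 1 = growth at the plate median or of vehicle wells; lower values mean less growth of the strain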
Details: S. cerevisiae deletion strains, growth OD

Measured: normalized growth

N[C@@H](C(=O)O)[C@@H](O)[C@H](O)[C@H](O)CO
inactive: locus YAL013W, strain DEP1, active compounds read low 1.01 | locus YAL021C, strain ccr4, active compounds read low 1.01 | locus YAL026C, strain drs2, active compounds read low 1.04 | locus YAL030W, strain snc1, active compounds read low 1.03 | locus YBL061C, strain skt5, active compounds read low 1.03 | locus YBR009C, strain hhf1, active compounds read low 1.03 | locus YBR021W, strain FUR4, active compounds read low 1.01 | locus YBR023C, strain chs3, active compounds read low 1.04 | locus YBR171W, strain sec66, active compounds read low 1.04 | locus YBR229C, strain ROT2, active compounds read low 1 | locus YBR231C, strain swc5, active compounds read low 1.03 | locus YBR279W, strain paf1, active compounds read low 1.01 | locus YCL011C, strain gbp2, active compounds read low 1.04 | locus YCL016C, strain dcc1, active compounds read low 1.02 | locus YCL029C, strain bik1, active compounds read low 1.02 | locus YCL061C, strain MRC1, active compounds read low 1.02 | locus YCL069W, strain vba3, active compounds read low 1.03 | locus YCR088W, strain abp1, active compounds read low 1.02 | locus YDL005C, strain med2, active compounds read low 1.03 | locus YDL035C, strain GPR1, active compounds read low 1.03 | locus YDL040C, strain nat1, active compounds read low 1.01 | locus YDL074C, strain BRE1, active compounds read low 1.06 | locus YDL101C, strain DUN1, active compounds read low 1.01 | locus YDL185W, strain tfp1, active compounds read low 1.02 | locus YDL192W, strain arf1, active compounds read low 1.03 | locus YDR001C, strain nth1, active compounds read low 1.02 | locus YDR069C, strain doa4, active compounds read low 1.02 | locus YDR101C, strain arx1, active compounds read low 1.02 | locus YDR137W, strain rgp1, active compounds read low 1.04 | locus YDR150W, strain NUM1, active compounds read low 1.02 | locus YDR159W, strain sac3, active compounds read low 1.07 | locus YDR162C, strain NBP2, active compounds read low 1.01 | locus YDR195W, strain ref2 1.02 | locus YDR297W, strain sur2, active compounds read low 1.03 | locus YDR318W, strain mcm21, active compounds read low 1 | locus YDR334W, strain swr1, active compounds read low 1.03 | locus YDR335W, strain msn5, active compounds read low 1.03 | locus YDR388W, active compounds read low 1.01 | locus YDR392W, strain spt3, active compounds read low 1.02 | locus YDR502C, strain sam2, active compounds read low 1.01 | locus YEL003W, strain gim4, active compounds read low 1.03 | locus YEL037C, strain rad23, active compounds read low 1.02 | locus YEL061C, strain CIN8 (second series), active compounds read low 1.03 | locus YEL061C, strain CIN8, active compounds read low 1.02 | locus YER015W, strain faa2, active compounds read low 1.03 | locus YER016W, strain bim1, active compounds read low 1.02 | locus YER110C, active compounds read low 1.02 | locus YER111C, strain swi4, active compounds read low 1.03 | locus YER155C, strain BEM2 (second series), active compounds read low 1 | locus YER155C, strain BEM2, active compounds read low 1.01 | locus YER167W, strain BCK2, active compounds read low 1 | locus YFR010W, strain ubp6, active compounds read low 1.04 | locus YGL078C, strain dbp3, active compounds read low 1.01 | locus YGL086W, strain mad1, active compounds read low 1.01 | locus YGL167C, strain pmr1, active compounds read low 1.04 | locus YGL173C, strain kem1, active compounds read low 1.04 | locus YGL227W, strain vid30, active compounds read low 1.02 | locus YGL240W, strain doc1, active compounds read low 1.02 | locus YGL248W, strain PDE1, active compounds read low 1 | locus YGL253W, strain hxk2, active compounds read low 1.04 | locus YGR135W, strain pre9, active compounds read low 1.01 | locus YGR252W, strain gcn5, active compounds read low 0.967 | locus YHR013C, strain ard1, active compounds read low 1.05 | locus YHR027C, strain rpn1, active compounds read low 1.04 | locus YHR030C, strain SLT2, active compounds read low 1.01 and 1.05 | locus YHR079C, strain IRE1 (second series), active compounds read low 1.02 | locus YHR079C, strain IRE1, active compounds read low 1.03 | locus YHR094C, strain hxt1, active compounds read low 1.02 | locus YHR129C, strain ARP1, active compounds read low 1 | locus YHR142W, strain chs7, active compounds read low 1.07 | locus YHR200W, strain rpn10, active compounds read low 1.02 | locus YIL066C, strain RNR3, active compounds read low 1.01 | locus YIL073C, strain SPO22, active compounds read low 1.05 | locus YIL125W, strain kgd1, active compounds read low 1.02 | locus YIR030C, strain dcg1, active compounds read low 1.02 | locus YJL092W, strain hpr5, active compounds read low 1.03 | locus YJL095W, strain BCK1 (second series), active compounds read low 1.02 | locus YJL095W, strain BCK1, active compounds read low 1.01 and 1.04 | locus YJL115W, strain asf1, active compounds read low 1.04 | locus YJL129C, strain trk1, active compounds read low 1.06 | locus YJL134W, strain LCB3, active compounds read low 1.01 | locus YJL154C, strain vps35, active compounds read low 1.02 | locus YJL164C, strain tpk1, active compounds read low 1.03 | locus YJL166W, strain qcr8, active compounds read low 1.03 | locus YJL168C, strain set2, active compounds read low 1.02 | locus YJL187C, strain SWE1 (second series), active compounds read low 1.01 | locus YJL187C, strain SWE1, active compounds read low 1.05 | locus YJR043C, strain POL32, active compounds read low 1.02
